LmPK inh = LmPK (Leishmania mexicana) enzyme inhibition; Q27686; purified LmPK, Kinase-Glo ATP luminescence, 1 h; Potency, µM (doses to about 57.5 µM), hits mostly inhibitors; actives 0.37% (n = 290,000)
Target sequence (Q27686 whole entry, looked up): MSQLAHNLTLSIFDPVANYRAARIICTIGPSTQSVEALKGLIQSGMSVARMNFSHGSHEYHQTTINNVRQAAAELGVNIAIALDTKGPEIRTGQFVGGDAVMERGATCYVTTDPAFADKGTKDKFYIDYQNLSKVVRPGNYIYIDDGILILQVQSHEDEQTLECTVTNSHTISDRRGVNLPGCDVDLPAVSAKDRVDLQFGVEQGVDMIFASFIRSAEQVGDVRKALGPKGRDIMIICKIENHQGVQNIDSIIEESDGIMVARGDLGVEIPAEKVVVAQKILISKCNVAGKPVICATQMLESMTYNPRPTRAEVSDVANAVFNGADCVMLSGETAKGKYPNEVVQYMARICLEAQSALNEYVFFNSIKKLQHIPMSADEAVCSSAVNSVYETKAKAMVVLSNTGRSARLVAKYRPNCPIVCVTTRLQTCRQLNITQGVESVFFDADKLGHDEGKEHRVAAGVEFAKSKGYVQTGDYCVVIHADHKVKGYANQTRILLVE
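qHTS format; LmPK 0.1 nM; substrates PEP 0.5 mM and ADP 0.1 mM. One-hour room-temperature incubation, then coupled luciferase luminescence; 0.5 nM enzyme wells mark activation.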
Shiga inhibitor = Shiga toxin inhibition | Vero cells, Shiga toxin protein synthesis inhibition reporter | AID 2315 | actives 9.2% (n = 290,000) | inhibition, % at 38.7 µM; in the data active means inhibition mostly above about 28%, no sharp cut-off; inactive means mostly below about 43%
Pf growth 48h = P. falciparum growth inhibition at 48 hours (one generation) | P. falciparum luciferase growth in erythrocytes, 48 h | Potency, µM (titrated, usually from 28.7 µM), actives largely listed as inhibitors | actives 5.9% (n = 310,000)
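Compounds are pin-transferred into medium, infected erythrocytes (2% hematocrit, 0.1% parasitemia final) are added, and plates sit one parasite generation at 37 C in 5% CO2. Detection reagent is then added and luminescence measured.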
Pf growth 96h = inhibits malaria parasite growth, 96 h. actives 6.9% (n = 320,000). P. falciparum luciferase reporter growth, 96 h. Potency, µM (titrated, usually from 28.7 µM), hits mostly inhibitors. AID 504834
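Two parasite generations (96 h, 37 C, 5% CO2) of compound exposure in infected erythrocytes (0.05% parasitemia, 2% hematocrit). Luciferase-reporter P. falciparum; decreased luminescence indicates inhibited growth, aimed at apicoplast-acting delayed death.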
CHX counter = counter-screen for Shiga toxin inhibitors: cycloheximide protein synthesis inhibition | actives 12% (n = 300,000) | cell reporter, cycloheximide protein synthesis inhibition counterscreen | max response, % | AID 2314; in the data active means max response mostly above about 13%, no sharp cut-off; inactive means mostly below about 14%; further: read at 38.3 µM for the half of the compounds with a filed dose
Numbers stand for hits; . = inactive; ? = inconclusive; / = no result given; [ ] = another dose, or the depositor's remark. Shown are actives, neighbours in structure and some others; about 22% of the full set was active somewhere. Unless noted, the call rests on the fitted dose curve; in most records, active means well fitted inhibition curve with a large enough effect; inconclusive means small, poorly fitted or top-dose-only effect, or another doubt; inactive means no such curve, though single readings can be large or run the other way.

SMILES | LmPK inh | Shiga inhibitor | Pf growth 48h | Pf growth 96h | CHX counter
COc1ccc2c(c1)C(c1ccc3c(c1)OCO3)CC(=O)O2 (centres undefined) | / | . | / | / | .
Cc1cc(C(=O)N/N=C/c2sc(N3CCOCC3)nc2-c2ccccc2)c(C)o1 | . | . | ? | ? | .
O=C(Cn1ncc(N2CCCC2)c(Cl)c1=O)c1ccc(Cl)cc1 | . | 89.7 | . | . | 38.4
Cc1ccc(N=c2c([N+](=O)[O-])nn(-c3ccccc3)n2O)c(C)c1 | . | 98 | ? | / | 32
O=C(N/C(=C\c1cn(-c2ccccc2)nc1-c1ccccc1)C(=O)N1CCOCC1)c1ccccc1 | . | . | . | . | .
O=C(C1CC(c2ccc(F)cc2)=NO1)N1CCN(c2ccccc2)CC1 (centres undefined) | . | . | / | ? | .
CN(C)CCCNc1c2c(nc3cc(-c4cccc(F)c4)nn13)CCC2 | . | . | . | . | .
O=C(COc1ccc([N+](=O)[O-])cc1)Nc1ccc(NC(=O)c2ccccc2)cc1 | . | . | . | . | .
O=C(N/N=C/c1cccc(Cl)c1Cl)Nc1ccccc1 | . | . | . | . | .
Nc1cc(-c2cccc(F)c2)nn1S(=O)(=O)c1cccc2nsnc12 | . | . | . | 1.7µM | .
CCOC(=O)NC1(NC(C)C)Oc2ccccc2O1 | . | . | / | . | .
O=C(N/N=C/c1ccccc1F)c1cccc2ccccc12 | . | 40 | . | . | .
CCCN1CCN(C(=O)c2ccc(F)c(S(=O)(=O)N3CCOCC3)c2)CC1 | / | / | . | . | /
c1ccc(C[n+]2cccc3c4ccccc4ccc32)cc1 | . | . | 0.074µM | . | .
c1ccc(-c2noc(-c3cccnc3)n2)cc1 | ? | 99 | . | 12µM | 33
CCOc1ccccc1N1CCN(C(=O)c2c(Cl)cnn2C)CC1 | . | . | . | . | .
O=C(Nc1cccnc1)Nc1ccccc1Cl | . | . | . | / | 26
Cc1cc(N2CCOCC2)nc(SCC(=O)c2ccccc2)n1 | . | 95.8 | . | ? | 50.9
CCc1ccc(NC(=O)CSc2nc(N)c(NC(=O)c3ccc(F)c(F)c3)c(=O)[nH]2)cc1 | . | 24.9 | . | . | 17.0
O=C(Nc1cccnc1Cl)c1cccs1 | . | . | . | . | .
CCN(CC)C(=O)c1sc(NC(=O)c2ccc3c(c2)OCO3)c(C(N)=O)c1C | . | . | . | . | 42.3
O=C(NCCc1ccccc1)C1CCCN(S(=O)(=O)c2cccc3nsnc23)C1 (centres undefined) | . | . | . | 1.2µM | .
Cc1sc2nc(CN(Cc3cccs3)C(=O)C3CC3)[nH]c(=O)c2c1C | . | . | . | / | .
COc1ccc(NC(=O)Cn2nnc(-c3ccccc3NS(=O)(=O)c3ccc(OC)cc3)n2)cc1 | . | . | ? | . | .
COc1ccc(S(=O)(=O)NNC(=O)c2cc3ccccc3o2)cc1 | . | . | . | . | .
SMILES | LmPK inh | Shiga inhibitor | Pf growth 48h | Pf growth 96h | CHX counter
O=C(/C=C/c1ccc(Cl)cc1)N1CCN(c2c(Cl)cccc2[N+](=O)[O-])CC1 | . | . | . | ? | .
COc1cccc(NC(=O)N2CCCC2C(=O)Nc2cc(C)ccc2OC)c1 (centres undefined) | . | . | . | . | .
CC(=O)Nc1ccc(NC(=O)Nc2cccc3ccccc23)cc1 | . | . | . | . | .
CCc1ccc(CN(C)C(=O)CCc2nnc(CCc3cccc(OC)c3)o2)nc1 | . | . | ? | . | .
CN(CCO)C1=NS(=O)(=O)c2cc([N+](=O)[O-])ccc21 | . | . | 4.15µM | . | .
CCOc1ccc(CCNC(=O)Cn2ncn3nc(-c4ccc(OC)cc4)cc3c2=O)cc1OCC | . | . | . | ? | .
CCCNc1nc2c(c(=O)n(C)c(=O)n2C)n1CCCc1ccccc1 | . | . | ? | 1.47µM | .
Cc1ccc(CN2C(=O)S/C(=C\c3ccccc3OCC(=O)O)C2=O)cc1 | . | . | . | 5.22µM | .
Cn1ncc2c(Nc3ccc(Br)cc3)nc(Nc3ccc(Br)cc3)nc21 | . | . | 2.1µM | 9.3µM | .
O=C(NCc1ccc(F)cc1)C1CCN(S(=O)(=O)c2ccc(Br)s2)CC1 | . | 37 | 9.3µM | ? | 15
Cc1cccc(NC(=S)N=Nc2c(O)[nH]c3ccccc23)c1 | . | . | ? | 2.94µM | .
O=C(CN1C(=O)C2CC=CCC2C1=O)Nc1nc2ccc(F)cc2s1 (centres undefined) | . | . | . | . | .
Cc1cc(C)cc(CN2C(=O)NC3(CCCCCC3)C2=O)c1 | . | . | . | ? | .
CCOc1cccc(CN2CCN(CCc3ccccc3)C(CCO)C2)c1O (centres undefined) | . | . | ? | . | .
CCCC(=O)N(CCN1CCOCC1)c1nc2c(OCC)cccc2s1 | . | . | . | . | .
COc1ccc(CNC(=O)CN(Cc2ccc(F)cc2)C(=O)c2csnn2)cc1 | . | . | . | . | .
CCOC(=O)N/N=C/c1cn(CCCOc2ccc(C)cc2)c2ccccc12 | . | 42 | . | . | 64
CS(=O)(=O)N1CCC(Oc2ccccc2C(=O)N2CCNC(=O)C2)CC1 | . | . | . | . | .
Clc1ccc(COn2nnc3ccccc32)c(Cl)c1 | . | 109 | . | / | 44
C/C=C/c1ccc(OCCOc2cccc3cccnc23)c(OC)c1 | . | . | . | . | 22
Cc1ccc(NC(=O)Nc2nnc(-c3ccccc3)o2)cc1 | . | 77.2 | . | . | 51.2
COc1ccccc1C(=O)Nc1ccc2c(c1)n(C)c(=O)n2C | . | . | . | . | .
CCS(=O)(=O)c1ccc(C(=O)Nc2ccccc2OC)c(Cl)c1Cl | . | . | . | . | .
Clc1ccc(OCCCCCN2CCCC2)c(Br)c1 | . | . | . | ? | .
O=C(Cc1cccs1)N1CCN(c2ccc([N+](=O)[O-])cc2)CC1 | . | . | . | . | .
SMILES | LmPK inh | Shiga inhibitor | Pf growth 48h | Pf growth 96h | CHX counter
N#Cc1c(NC(=O)C2CCCO2)sc2c1CCCCCC2 (centres undefined) | . | 84 | . | . | 39
CC(C)N(Cc1ccccc1)C(=S)Nc1cccnc1 | . | . | ? | 7.4µM | .
CC(=O)N1c2ccc(S(=O)(=O)N3CCC(C(=O)NCc4ccc(C)cc4)CC3)cc2CC1C (centres undefined) | . | . | ? | 12µM | .
CCN(CC)c1ncnc2scc(C3COc4ccccc4O3)c12 (centres undefined) | . | . | 8.28µM | . | .
CC(C)(C)c1nc(SCC(=O)Nc2ccc3c(c2)OCCO3)c2ccccc2n1 | . | . | ? | ? | .
CCCc1cc(C(=O)NCc2ccc(OC)cc2)no1 | . | 77 | / | . | 21
CCN(CC)CCCN(C(=O)c1ccco1)c1nc(-c2ccc(Cl)cc2)cs1 | . | . | 1.47µM | ? | .
FC(F)(F)c1ccc(/C=N/n2c(C3CCCCC3)n[nH]c2=S)cc1 | . | . | ? | ? | .
COc1ccc(NC(=S)c2ccccc2)cc1 | . | 71 | . | . | 53
CCc1ccc(C(=O)Nn2c(C)nc3ccccc3c2=O)cc1 | . | . | . | . | .
CC(=O)Nc1ccc(Nc2nc(-c3cc4ccccc4oc3=O)cs2)cc1 | . | 69 | . | . | 47

Bioassay records: PubChem BioAssay, National Center for Advancing Translational Sciences (NCATS)
